# PubChem BioAssay (EPA / NIEHS)
# Results filed as inconclusive are left out. Activity calls are given as the source filed them. How the source made its calls, unless noted: active means hit-call score of the fitted dose curve at least 0.9, where 1 is the maximum; inactive means score below 0.9.
# Key:
# [1] = read-out: Interleukin 6 (IL6), IL6 (gene 3569); experiment: BSK_BT_xIL6: BioMAP Diversity Plus: BT Assay for Interleukin 6 (IL6) Biomarker Activity (AID 2284228); conditions: primary human B cells with PBMC
# In short: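 IL-6 secretion measured (Luminex xMAP) in human primary B cell + PBMC co-culture at 24 h of chemical exposure; DMSO served as negative control and activity baseline, with curves fitted for increase.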
# [2] = read-out: Tumor necrosis factor (Homo sapiens) (UniProt P01375); experiment: BSK_BT_xTNFa: BioMAP Diversity Plus: BT Assay for Tumor necrosis factor alpha (TNF-alpha) Biomarker Activity (AID 2284230); conditions: primary human B cells with PBMC
# In short: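 Endpoint derived in the positive direction versus DMSO vehicle. Cells: B cells together with PBMC, exposed 24 h before TNF-alpha in the medium was read on the Luminex xMAP platform.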
# [3] = read-out: Vascular cell adhesion molecule 1 (VCAM1), VCAM1 (gene 7412); experiment: BSK_MyoF_VCAM1: BioMAP Diversity Plus: MyoF Assay for Vascular cell adhesion molecule 1 (VCAM1) Biomarker Activity (AID 2284231); conditions: primary human lung fibroblasts
# In short: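 VCAM-1 levels, lung fibroblasts, ELISA, 24 h exposure, increase scored relative to DMSO.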
# [4] = read-out: Collagen I, COL1A1 (gene 1277); experiment: BSK_MyoF_CollagenI: BioMAP Diversity Plus: MyoF Assay for Collagen I Biomarker Activity (AID 2284238); conditions: primary human lung fibroblasts
# In short: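 Measured by ELISA: Collagen I from human lung fibroblasts 24 h after compound addition, analysed for signal gain with DMSO as baseline; overt toxicity read from SRB staining of parallel cultures at the same time.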
# [5] = read-out: Collagen III, COL3A1 (gene 1281); experiment: BSK_MyoF_CollagenIII: BioMAP Diversity Plus: MyoF Assay for Collagen III Biomarker Activity (AID 2284239); conditions: primary human lung fibroblasts
# In short: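 Multiplexed cell assay in lung fibroblasts, harvested at 24 h post-dose. Collagen III detected by ELISA, with positive-direction fitting relative to DMSO vehicle.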
# [6] = read-out: Interleukin 17F (IL17F), IL17F (gene 112744); experiment: BSK_BT_xIL17F: BioMAP Diversity Plus: BT Assay for Interleukin 17F (IL17F) Biomarker Activity (AID 2284243); conditions: primary human B cells with PBMC
# In short: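 Luminex readout of IL-17F secretion, 24 h; cells: human B cells with PBMC; positive-direction analysis, DMSO control.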
# [7] = read-out: Actin alpha 1 (ACTA1), ACTA1 (gene 58); experiment: BSK_MyoF_ACTA1: BioMAP Diversity Plus: MyoF Assay for Actin alpha 1 (ACTA1) Biomarker Activity (AID 2284244); conditions: primary human lung fibroblasts
# In short: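 Cells were exposed to chemical for 24 h before a-SMA levels were quantified by ELISA in human lung fibroblasts. Increases were fitted against DMSO as negative control; parallel SRB staining (0.1% after 10% TCA fixation, 560 nm) assessed cytotoxicity.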
# [8] = read-out: Interleukin 2 (IL2), IL2 (gene 3558); experiment: BSK_BT_xIL2: BioMAP Diversity Plus: BT Assay for Interleukin 2 (IL2) Biomarker Activity (AID 2284245); conditions: primary human B cells with PBMC
# In short: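 The BT system combines human B cells with peripheral blood mononuclear cells. Twenty-four hours after chemical dosing, secreted IL-2 was measured with xMAP bead technology, and responses were analyzed as increases over DMSO controls.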
# [9] = read-out: Basic fibroblast growth factor (bFGF), FGF2 (gene 2247); experiment: BSK_MyoF_bFGF: BioMAP Diversity Plus: MyoF Assay for Basic fibroblast growth factor (bFGF) Biomarker Activity (AID 2284246); conditions: primary human lung fibroblasts
# In short: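 Chemicals are added to human lung fibroblast cultures and incubated 24 h. bFGF is then measured by ELISA, while parallel cultures receive SRB staining for total protein as a cytotoxicity check. Data are fitted upward against DMSO.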
# [10] = read-out: Collagen IV, COL4A1 (gene 1282); experiment: BSK_MyoF_CollagenIV: BioMAP Diversity Plus: MyoF Assay for Collagen IV Biomarker Activity (AID 2284247); conditions: primary human lung fibroblasts
# In short: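 Human lung fibroblast system, 24 h chemical exposure. Endpoint: Collagen IV by ELISA, upward fit vs DMSO.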
# [11] = CCTE_Mundy_HCI_Cortical_NOG_BPCount: CCTE's Neurite Outgrowth Assay in rat cortical cells for Branch Point Count, Mundy Lab (AID 2284237);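 on AC50: branch points counted about two days after chemical exposure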
# In short: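 Measured 50.33 h after dosing, this morphology endpoint uses rat primary cortical cultures labelled for betaIII-tubulin. Branch points are quantified by high-content imaging, with DMSO as negative control and baseline.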
# [12] = CCTE_Mundy_HCI_hNP1_Casp3_7: CCTE's Caspase-Glo 3/7 Assay in human neuroprogenitor cells for Apoptosis, Mundy Lab (AID 2284240)
# In short: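 Luminescent caspase-3/7 readout, 26.5 h post-dose, in human neural progenitor cells from WA09 embryonic stem cells. Cells grew 40–44 h at 37 °C, 5% CO2 before chemical addition. Activity analysed as signal increase over DMSO baseline.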
# [13] = CCTE_Mundy_HCI_hNP1_CellTiter: CCTE's Cell Titer-Glo 2 Assay in human neuroprogenitor cells for Viability, Mundy Lab (AID 2284241; active means hit-call score of the fitted dose curve at least 0.9, where 1 is the maximum)
# In short: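 Viability read as luminescent ATP content (CellTiter-Glo, 30 min room temperature) twenty-four hours after dosing, relative to DMSO. Cells: WA09-derived hNP1 neuroprogenitors on poly-L-ornithine/laminin, plated 40 to 44 hours before chemical.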
# [14] = CCTE_Mundy_HCI_Cortical_Synap_Neur_Matur_NeuronCount: CCTE's Synaptogenesis and Neurite Maturation Assay in rat cortical cells for Neuron Count, Mundy Lab (AID 2284242; active means hit-call score of the fitted dose curve at least 0.9, where 1 is the maximum;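 on AC50: neuron number from Hoechst nuclei and MAP2 staining by high-content imaging; hits reduce neuron count versus DMSO baseline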)
# In short: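 Cortical cells from rat are plated, treated with AraC at DIV 5, and exposed to test chemicals with a media change at DIV 7. At DIV 12 they are fixed and immunostained (MAP2, synaptophysin), and imaged neuron counts are compared against DMSO controls.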
# [15] = read-out: Monokine induced gamma interferon (MIG), CXCL9 (gene 4283); experiment: BSK_KF3CT_MIG: BioMAP Diversity Plus: KF3CT Assay for Monokine induced gamma interferon (MIG) Biomarker Activity (AID 2284248); conditions: primary human keratinocytes with fibroblasts
# In short: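 MIG in dosed human skin co-cultures was measured by ELISA at 24 h, relative to DMSO.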
# [16] = read-out: Collagen I, COL1A1 (gene 1277); experiment: BSK_hDFCGF_CollagenI: BioMAP Diversity Plus: hDFCGF Assay for Collagen I Biomarker Activity (AID 2284250); conditions: primary human foreskin fibroblasts
# In short: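 Collagen I ELISA, primary human foreskin fibroblasts, 24 h chemical exposure, DMSO = negative control/baseline, positive fitting direction.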
# [17] = CCTE_Mundy_HCI_Cortical_NOG_NeuronCount: CCTE's Neurite Outgrowth Assay in rat cortical cells for Neuron Count, Mundy Lab (AID 2284236; active means hit-call score of the fitted dose curve at least 0.9, where 1 is the maximum;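 further: neurons counted by imaging betaIII-tubulin and Hoechst stained cortical cells; cells exposed to compound for about 48 hours before fixation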)
# In short: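 Read-out: neuron number by high-content imaging of betaIII-tubulin (Alexa Fluor-488) and Hoechst-labelled rat primary cortical cells.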
# [18] = UKN4_HCS_LUHMES_cell_viability: Viability Assessment in the University of Konstanz (UKN) Leist Lab Neurite Outgrowth Assay in human LUHMES cells (UKN4) (AID 2284232)
# In short: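 Cells switched to differentiation medium at day 0, replated on day 2 in medium lacking cAMP and GDNF, and compound-treated once attached. Live staining began 23.5 h later, imaging followed at 24 h.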
# [19] = UKN2_HCS_IMR90_cell_viability: Viability Assessment in the University of Konstanz (UKN) Leist Lab Neural Crest Cell Migration Assay in human induced IMR90 Pluripotent Stem Cells (UKN2) (AID 2284233);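 further: cells exposed to compound for 24 h after a 24 h migration phase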
# In short: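 Viability read as calcein-AM fluorescence by high-content imaging, Hoechst co-stain, 30 min. Human iPSC (IMR90) neural crest cells had migrated 24 h into stopper-defined gaps before 24 h chemical exposure. Fitted bidirectionally relative to DMSO.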
# Sequence of Tumor necrosis factor (Homo sapiens) (P01375 whole entry, looked up): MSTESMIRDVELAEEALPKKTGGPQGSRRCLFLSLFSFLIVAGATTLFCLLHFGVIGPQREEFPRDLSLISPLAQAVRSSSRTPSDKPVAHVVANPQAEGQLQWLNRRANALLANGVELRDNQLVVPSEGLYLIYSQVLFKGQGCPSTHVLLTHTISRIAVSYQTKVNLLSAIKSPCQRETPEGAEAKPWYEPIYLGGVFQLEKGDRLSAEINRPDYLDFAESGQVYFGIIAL
compound,measurement,setting,value
CCOC(=O)C(SP(=S)(OC)OC)c1ccccc1 (configuration not stated),outcome,[1],inactive
same,outcome,[2],inactive
same,outcome,[3],inactive
same,outcome,[4],inactive
same,outcome,[5],inactive
same,outcome,[6],inactive
same,AC50,[7],20 µM (active)
same,outcome,[8],inactive
same,outcome,[9],inactive
same,outcome,[10],inactive
Cc1cc(C(C)(C)c2ccc(O)c(C)c2)ccc1O,outcome,[1],inactive
same,outcome,[2],inactive
same,AC50,[3],16.4 µM (active)
same,AC50,[4],15.4 µM (active)
same,AC50,[5],15.1 µM (active)
same,outcome,[6],inactive
same,AC50,[7],19 µM (active)
same,outcome,[8],inactive
same,outcome,[9],inactive
same,outcome,[10],inactive
Nc1c(Oc2ccccc2)cc(O)c2c1C(=O)c1ccccc1C2=O,outcome,[1],inactive
same,outcome,[2],inactive
same,outcome,[3],inactive
same,outcome,[4],inactive
same,outcome,[5],inactive
same,outcome,[6],inactive
same,outcome,[7],inactive
same,outcome,[8],inactive
same,outcome,[9],inactive
same,AC50,[10],2.54 µM (active)
Cc1ccc(OP(=O)(Oc2ccc(C)cc2C)Oc2ccc(C)cc2C)c(C)c1,AC50,[1],11.7 µM (active)
same,AC50,[2],20 µM (active)
same,outcome,[3],inactive
same,outcome,[4],inactive
same,AC50,[5],20 µM (active)
same,AC50,[6],24.9 µM (active)
same,outcome,[7],inactive
same,AC50,[8],12 µM (active)
same,outcome,[9],inactive
same,outcome,[10],inactive
CCC(C)(C#N)N=NC(C)(C#N)CC (configuration not stated),outcome,[1],inactive
same,outcome,[2],inactive
same,outcome,[3],inactive
same,outcome,[4],inactive
same,outcome,[5],inactive
same,outcome,[6],inactive
same,outcome,[7],inactive
same,outcome,[8],inactive
same,outcome,[9],inactive
same,outcome,[10],inactive
CC(C)[C@@H](Nc1ccc(C(F)(F)F)cc1Cl)C(=O)OC(C#N)c1cccc(Oc2ccccc2)c1 (some centres not stated),outcome,[11],inactive
same,outcome,[12],inactive
same,outcome,[13],inactive
same,outcome,[14],inactive
CCOP(=O)(OCC)OC(=CCl)c1ccc(Cl)cc1Cl,AC50,[1],10.4 µM (active)
same,outcome,[2],inactive
same,AC50,[3],31.2 µM (active)
same,AC50,[4],35.8 µM (active)
same,AC50,[5],30.7 µM (active)
same,outcome,[6],inactive
same,AC50,[7],30.5 µM (active)
same,AC50,[8],20 µM (active)
same,outcome,[9],inactive
same,outcome,[10],inactive
CCOC(=O)CC(=O)CCl,AC50,[1],11.8 µM (active)
same,AC50,[2],23.4 µM (active)
same,outcome,[3],inactive
same,outcome,[4],inactive
same,outcome,[5],inactive
same,AC50,[6],12.4 µM (active)
same,outcome,[7],inactive
same,AC50,[8],20 µM (active)
same,outcome,[9],inactive
same,outcome,[10],inactive
O=C(Cc1ccccc1)OCCc1ccccc1,outcome,[15],inactive
same,outcome,[16],inactive
NC(=O)c1ccc(N)nc1,outcome,[17],inactive
same,AC50,[11],11.4 µM (active)
same,outcome,[12],inactive
same,outcome,[13],inactive
same,AC50,[14],7.58 µM (active)
CC(C)=CC1C(C(=O)OCc2cccc(Oc3ccccc3)c2)C1(C)C (configuration not stated),AC50,[1],11.2 µM (active)
same,AC50,[2],20 µM (active)
same,outcome,[3],inactive
same,outcome,[4],inactive
same,outcome,[5],inactive
same,AC50,[6],20 µM (active)
same,outcome,[7],inactive
same,AC50,[8],20 µM (active)
same,outcome,[9],inactive
same,outcome,[10],inactive
CNC(=O)CSP(=O)(OC)OC,outcome,[18],inactive
same,outcome,[19],inactive
same,outcome,[17],inactive
same,outcome,[11],inactive
same,outcome,[12],inactive
same,outcome,[13],inactive
